An excerpt weighted towards active compounds, which were near 2.4% of everything screened.
D2 antag – antagonizes the human D2 dopamine receptor; P14416; HEK293 TREx D2 cells, calcium flux, dopamine EC80; inhibition, % at 10 µM; 340,000 compounds, 2% hits; AID 485344; in the data active means inhibition above about 30%; inactive means below that, where a call was filed
Target sequence (P14416 whole entry, looked up): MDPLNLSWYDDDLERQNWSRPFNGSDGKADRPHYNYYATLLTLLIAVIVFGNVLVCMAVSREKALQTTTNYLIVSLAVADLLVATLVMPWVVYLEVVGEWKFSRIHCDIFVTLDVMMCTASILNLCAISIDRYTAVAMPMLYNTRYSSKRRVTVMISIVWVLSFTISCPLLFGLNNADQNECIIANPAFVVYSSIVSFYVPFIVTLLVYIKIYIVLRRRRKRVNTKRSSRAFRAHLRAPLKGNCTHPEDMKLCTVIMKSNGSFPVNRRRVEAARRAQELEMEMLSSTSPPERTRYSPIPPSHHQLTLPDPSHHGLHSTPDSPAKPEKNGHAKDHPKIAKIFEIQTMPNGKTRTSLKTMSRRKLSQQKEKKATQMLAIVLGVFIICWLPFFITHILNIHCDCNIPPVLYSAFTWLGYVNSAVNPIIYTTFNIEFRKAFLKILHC
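Overnight-induced (tetracycline, 30 C) HEK293 T-REx cells carrying force-coupled D2 receive a no-wash calcium dye, then compound, then EC80 dopamine at 180 s; signals are read kinetically throughout.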
D2 ag-1 – activates the human D2 dopamine receptor. P14416. HEK293 T-REx D2 cells, calcium flux agonist mode. activation, % at 2 µM. 340,000 compounds, 0.53% hits;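 active means activation over 3 SD above normal in the single-dose calcium agonist read, cut at about 30% in these data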
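In this primary screen, compounds producing a positive calcium signal within 180 s of addition to tetracycline-induced, force-coupled HEK293 Trex D2 cells are flagged; cells are dye-loaded with a no-wash calcium kit beforehand.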
D2 PAM-1 – human D2 receptor positive allosteric modulation. DiscoveRx D2 beta-arrestin cells, luminescence, 90 min; 100% = 57 uM dopamine signal. AID 624464. 360,000 compounds, 0.23% hits. potentiation, % (concentration not given with the values). P14416; in the data active means potentiation above about 50%; inconclusive means mostly about 30% to 49%
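D2 cells co-treated with compound plus 50 nM dopamine (EC20) for 90 min at 37 deg C to detect potentiation. Beta-arrestin recruitment was read as enzyme-fragment luminescence after 1 h at ambient temperature. Full response was set by 57 uM dopamine.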
D2 PAM-2 – positively modulates the human D2 dopamine receptor allosterically. HEK293 T-REx D2, calcium flux, EC20 dopamine potentiation. P14416. 340,000 compounds, 0.34% hits. potentiation, % at 10 µM;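 active means potentiation over 3 SD above the plate norm, cut at about 30% in these data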
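Using a no-wash calcium dye in inducible, force-coupled HEK293 Trex cells expressing D2, we tracked fluorescence each second for 180 s after compound, then for 180 s after EC20 dopamine to detect augmented signalling.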
D2 ag-2 – human D2 receptor agonism in beta-arrestin assay | DiscoveRx PathHunter D2 beta-arrestin, luminescence, 90 min; 100% = 57 uM dopamine signal | activation, % (no concentration beside the values) | 360,000 compounds, 0.084% hits; in the data active means activation above about 40%; inconclusive means between about 15% and that limit
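DiscoveRx PathHunter D2 beta-arrestin cells (2,100/well) attached overnight, then compound-stimulated 90 min at 37 C in HBSS/10 mM HEPES/0.1% Tween-20 buffer; beta-galactosidase complementation read by luminescence after 1 h at ambient temperature. Dopamine 57 uM final (EC100) as control.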
Hits are given with their value; – = inactive; ? = inconclusive; · = not tested or not shown; ! = a repeat was not active.

SMILES	D2 antag	D2 ag-1	D2 PAM-1	D2 PAM-2	D2 ag-2
COc1ccc(Cl)cc1NC(=O)c1cc(S(=O)(=O)N2CCCC2)cn1C	–	–	–	–	–
CCCOc1ccc(C2C(=O)N(C3CCC(C)CC3)CC(=O)N2Cc2cccc(OC)c2)cc1OC (stereo unspecified)	·	·	·	–	·
CCOc1cc(CNC(=O)CSc2n[nH]c(-c3ccccc3)n2)cc(OCC)c1OCC	·	–	·	–	·
Cc1ccc(S(=O)(=O)Nc2cc(Cl)c3oc4c(c3c2)C(=O)CC(C)(C)C4)cc1	·	–	·	–	·
COc1ccc(NS(=O)(=O)c2cc3c(cc2C)NC(=O)CO3)c(OC)c1	–	38!	–	–	–
CCOCCCNc1nc2c(C)cccn2c(=O)c1/C=C1\SC(=S)N(CC(C)C)C1=O	–	–	–	–	–
CC(CCN1CCN(c2ccc(F)cc2)CC1)c1ccccc1 (stereo unspecified)	87.7	–	–	–	–
O=C(CN1C(=O)c2ccccc2C1=O)Nc1ccccc1N1CCOCC1	–	–	–	–	–
Cc1cc(NC(=O)CCC(=O)N(Cc2ccco2)C2(C(=O)NC3CCCC3)CCCCC2)no1	–	–	–	–	–
COc1cccc(C2CC(c3ccc(Cl)cc3Cl)n3nc(N)nc3N2)c1 (stereo unspecified)	–	–	–	–	–
CC(C)(C)NC(=O)NC(=O)COC(=O)CCCc1c[nH]c2ccccc12	70.0	–	–	–	–
CCOC(=O)c1c(C)[nH]c(C)c1S(=O)(=O)NCC1CCN(Cc2ccccc2OC)CC1	32.9	–	–	–	–
CCCCN1CCc2c(c3ccccc3n2Cc2ccccc2)C1	–	–	–	–	–
CCOC(=O)CN1CC23C=CC(O2)C(C(=O)NC2CCCC2)C3C1=O (stereo unspecified)	–	–	–	45	–
CC(=O)N1CCN(C(=O)c2cc(S(=O)(=O)N(C)Cc3ccccc3)ccc2Cl)CC1	30	–	–	–	–
Cc1ccc(COC(=O)c2ccc(-c3nnn(Cc4ccc(C)cc4)n3)cc2)cc1	·	·	·	–	·
Cc1ccc(C(=O)O/N=C(\N)Cc2cccs2)cc1[N+](=O)[O-]	–	–	–	–	?
Cc1cccc(N2CCN(C(c3ccccc3)c3nnc(-c4ccccc4Cl)o3)CC2)c1C (stereo unspecified)	·	–	·	–	·
COc1ccc(NC(=O)CCN2C(=O)c3ccncc3C2=O)cc1OC	34	–	–	–	–
CCn1c(SC(C)C(=O)NCC2CCCO2)nc2ccccc21 (stereo unspecified)	31	–	–	–	–
CCCCn1nc(NC(=O)c2cccc(Cl)c2)c2cc3cccc(C)c3nc21	·	–	·	–	·
CC(C)COc1ccc(-c2nnc(-c3ccco3)o2)cc1	–	–	–	30	–
Cc1nn(-c2ccccc2)c2sc(C(=O)Nc3cccc(Br)c3)cc12	·	–	·	–	·
CCOc1ccc(OCC(=O)NCCS(=O)(=O)N2CCN(c3ccccc3F)CC2)cc1	·	–	·	–	·
Cc1cccc(NC(=O)CCN2CCN(c3ccccc3F)CC2)c1	·	·	·	–	·
SMILES	D2 antag	D2 ag-1	D2 PAM-1	D2 PAM-2	D2 ag-2
Cc1ccc(NC(=O)c2ccc([N+](=O)[O-])o2)c(C)c1	33.1	–	–	–	?
COc1ccc(NS(=O)(=O)c2ccc(C)c(C(=O)NC3CCN(Cc4ccccc4)CC3)c2)cc1	–	–	–	–	–
CCCn1cnc2c(N)c(C)c(C)cc21	32	–	–	–	–
CN(C)c1ccc(C(=O)N/N=C/c2cc(Br)cc(Br)c2O)cc1	32	–	–	–	–
COC(=O)c1cc2n(n1)CCN(Cc1ccc(OC)cc1)C2=O	–	–	–	–	–
CCCCN(CC)C(=O)CSc1nc2n[nH]c(C)c2c(=N)n1-c1cccc(Cl)c1	·	·	·	–	·
COc1cc2[nH]cc(C(=O)NCCc3ccccc3)c(=O)c2cc1OC	–	–	–	38.6	–
COc1ccc(C2C(C(=O)NCc3ccco3)CCC(=O)N2c2ccc(OC)cc2)cc1 (stereo unspecified)	38.3	–	–	–	–
Cc1cc(C)n2nc(-c3cccnc3)nc2n1	–	–	–	–	–
Cc1cc(=O)[nH]c2nnc(SCC(=O)Nc3ccc(OC(F)(F)F)cc3)n12	·	–	·	–	·
CCN(C(=O)c1ccc2c(c1)N(Cc1cccc(Cl)c1)C(=O)c1ccccc1S2=O)c1ccccc1 (stereo unspecified)	·	–	·	–	·
COc1ccc(OC)c(NC(=O)CN2C(=O)CC(C)Sc3ccccc32)c1 (stereo unspecified)	·	–	·	–	·
CCc1cc(C(=O)NCC(c2ccco2)N2CCCCC2)sc1C (stereo unspecified)	39	–	–	–	–
COc1cccc(/C=C/C(=O)OCC(=O)c2ccc3c(c2)NC(=O)CO3)c1	42.1	–	–	–	–
CC(=O)c1cccc(NC(=O)c2ccc(NC(=O)CC3SC(N4CCCCC4)=NC3=O)cc2)c1 (stereo unspecified)	–	–	–	–	–
CCOc1ccc(OCCN(C)Cc2ccccc2)cc1	–	–	–	–	–
O=C(NN1C(=O)c2cc(Br)ccc2NC1c1ccccc1Cl)c1ccncc1 (stereo unspecified)	·	·	–	·	–
Cc1ccc(OCCSc2ncccn2)c(C)c1	36.7	–	–	–	–
O=C1C=C(c2cc(F)ccc2F)C[C@@H](c2ccc(Cl)cc2)C1	–	–	–	–	–
O=C(NC1CCCC1)c1sc(=S)n2c1[nH]c(=O)c1ccccc12	–	–	–	–	–
COc1ccc(-c2noc(CCC(=O)NCCCN3CCN(c4ccccc4F)CC3)n2)cc1	84	–	–	–	–
Cc1oc2ccc(O)c(CN3CCCCCC3)c2c1C(=O)Nc1cccc(C(F)(F)F)c1	·	–	·	–	·
CC(CNc1ccccc1O)C(=O)O (stereo unspecified)	–	–	68	–	?
O=C(NCc1ccccc1CN1CCCC1)c1ccc(OCc2cscn2)cc1	35	–	–	–	–
CSC1=NSC2=NC(=O)/C(=C/c3coc4ccc(O)cc4c3=O)C(=N)N12	–	48	–	–	–
SMILES	D2 antag	D2 ag-1	D2 PAM-1	D2 PAM-2	D2 ag-2
O=C(c1ccc2noc(-c3ccccc3)c2c1)N1CCN(c2ccccc2)CC1	–	–	72	–	?
O=[N+]([O-])c1nn(-c2ccc3c(c2)OCCO3)n(O)c1=Nc1ccc(Cl)cc1	–	–	51	–	–
CC(C)c1nnc(NC(=O)CC23CC4CC(CC(C4)C2)C3)s1	36	–	–	–	–
Cc1ccc(CNC(=O)c2nn(C)c(C)c2[N+](=O)[O-])cc1	–	–	–	–	–
Cc1nc2nc(SCC(=O)c3cccc([N+](=O)[O-])c3)[nH]c2cc1Br	38.3	–	–	–	–
CCOc1ccccc1N1CCN(Cc2ccc(OC)c(OC)c2)CC1	94.4	–	–	–	–
Cc1ccc(S(=O)(=O)N(C)C)cc1NC(=S)NCCc1ccccn1	34	–	–	–	–

From PubChem
